FBPA Giardia inh: blocks Giardia fructose-bisphosphate aldolase activity | purified Giardia FBPA | Potency, µM (doses to about 59.6 µM), without a hit: at the top dose activity, negative = inhibition, hits mostly inhibitors | 290,000 tested, 0.71% active | AID 2451; also: potency is read from the fitted curve at half-maximal effect; % is scaled to controls: 0 for no effect and ±100 for the full control effect; nearly all actives have a fitted effect of over 55% in size
Target sequence (A8B2U2 whole entry, looked up): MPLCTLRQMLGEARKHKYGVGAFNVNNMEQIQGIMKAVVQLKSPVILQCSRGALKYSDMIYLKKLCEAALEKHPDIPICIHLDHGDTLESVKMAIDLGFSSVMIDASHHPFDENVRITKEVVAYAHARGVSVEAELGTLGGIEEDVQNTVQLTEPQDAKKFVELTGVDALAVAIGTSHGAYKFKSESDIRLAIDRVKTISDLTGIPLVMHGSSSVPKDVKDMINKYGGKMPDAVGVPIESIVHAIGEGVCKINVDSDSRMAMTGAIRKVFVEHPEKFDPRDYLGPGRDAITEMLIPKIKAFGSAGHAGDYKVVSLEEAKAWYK
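Giardia FBPA (40 nM reagent) was preincubated 10 min at RT with compound (up to 57.5 uM final), then substrate plus GAPDH/TPI/NAD/arsenate coupling system with diaphorase/resazurin was added; resorufin fluorescence (525/598 nm) was read after 20 min.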
Shiga toxin inh: Shiga toxin inhibition | Vero cells, Shiga toxin protein synthesis inhibition reporter | 290,000 tested, 9.2% active | AID 2315 | inhibition, % at 38.7 µM; in the data active = inhibition mostly above about 28%, no sharp cut-off; inactive = mostly below about 43%; also: 0% is about no effect
CHX counter: counter-screen hit for Shiga toxin inhibitors, cycloheximide | max response, % | cell reporter, cycloheximide protein synthesis inhibition counterscreen | 300,000 tested, 12% active; in the data active = max response mostly above about 13%, no sharp cut-off; inactive = mostly below about 14%; also: read at 38.3 µM for the half of the compounds with a filed dose; 0% is about no effect
LmPK inhibitor: blocks Leishmania mexicana pyruvate kinase activity | Q27686 | purified LmPK, Kinase-Glo ATP luminescence, 1 h | Potency, µM (top dose mostly 57.5 µM), for the others: top-dose activity change, negative = inhibition, actives largely listed as inhibitors | 290,000 tested, 0.37% active | AID 1721; also: potency is read from the fitted curve at half-maximal effect; % is scaled to controls: 0 for no effect and ±100 for the full control effect
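qHTS format; LmPK 0.1 nM; substrates PEP 0.5 mM and ADP 0.1 mM. One-hour room-temperature incubation, then coupled luciferase luminescence; 0.5 nM enzyme wells mark activation.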
Tb PYK inh: T. brucei pyruvate kinase inhibition; TbPYK enzyme, Kinase-Glo Plus ATP luminescence, 45 min; Q57TT1; Potency, µM (doses to about 76.8 µM), inactives show top-dose activity, negative = inhibition, actives largely listed as inhibitors; 410,000 tested, 0.12% active; also: potency is read from the fitted curve at half-maximal effect; % is scaled to controls: 0 for no effect and ±100 for the full control effect; nearly all actives have a fitted effect of over 50% in size
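Assay buffer: 50 mM TEA pH 7.2, 100 mM KCl, 10 mM MgCl2, 0.05% BSA, 0.01% Tween-20. Pyruvate kinase from T. brucei plus substrate met compound, then ADP (130 uM final). Luminescence was read post 45 min RT.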
Sm TGR inh: blocks Schistosoma mansoni thioredoxin glutathione reductase. AID 485364. Potency, µM (top dose mostly 114 µM), for the others: at the highest dose activity change, negative = inhibition, hits mostly inhibitors. purified TGR, DTNB reduction, TNB absorbance 405 nm. 360,000 tested, 3% active; also: potency is read from the fitted curve at half-maximal effect; % is scaled to controls: 0 for no effect and ±100 for the full control effect; nearly all actives have a fitted effect of over 60% in size
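TGR 20 nM + NADPH 100 uM (dispensed conc.), cpd preinc 15 min RT; start with NADPH (500 uM addition) then DTNB (15 mM addition). Kinetic TNB absorbance, 405 nm filter. Four-parameter Hill fit across titration.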
Numbers without * were called inactive; ? = inconclusive; / = no result shown; [ ] = another dose, or the depositor's remark. The sample as a whole holds a higher share of hits than the screen did. Unless noted, calls follow the shape of the dose curve; as a rule, active = well fitted curve in the direction sought with a large enough effect; inconclusive = small, poorly fitted or top-dose-only effect, or another doubt; inactive = no such curve, though single readings can be large; an effect the other way counts as inactive or inconclusive.

SMILES	FBPA Giardia inh	Shiga toxin inh	CHX counter	LmPK inhibitor	Tb PYK inh	Sm TGR inh
COc1cccc(CCNC(=O)c2c(O)nc3ccccn3c2=O)c1	/	/	/	/	-3%	4%
O=C(Nc1ccc(F)c(F)c1)c1oc2ccccc2c1NC(=O)C1CCCO1 (stereo not drawn)	3%	13	13	1%	-4%	2%
N#CCCN(C(=O)COC(=O)CCNS(=O)(=O)c1ccccc1)c1ccccc1	/	/	/	/	5%	2%
O=C(Nc1ccc(N2CCOCC2)cc1)Nc1cnsn1	-12%	34*	44*	-6%	-21%	-6%
O=C1NC[C@H](CCCCN2C[C@@H](Cc3ccccc3)N(CCC3CCCCC3)C(=O)C2=O)N(CCC2CCCCC2)C1=O	/	/	/	/	-3%	/
CCOC(=O)C1(CC2CC2)CCN(Cc2cn(C)c3ccccc23)CC1	-1%	18	-4	4%	-2%	2%[57.1 µM]
O=C(NCC(c1ccc2c(c1)OCO2)N1CCN(c2ccccc2)CC1)C(=O)Nc1ccccc1 (stereo not drawn)	/	/	/	/	2%	-1%
O=c1[nH]cnc2nc(-c3ccccc3)c(-c3ccccc3)nc12	-3%	-9	-1	3%	4%	-21%
O=C(N/N=C(\c1ccccc1)c1ccccn1)c1cccc([N+](=O)[O-])c1	?	-5	5	8%	-3%	7%
O=C(Nc1cccc(C(=O)O)c1)/C(=C\c1ccc2c(c1)OCO2)NC(=O)c1ccc(Br)o1	21%	45*	16*	2%	-16%	-35%
CCOC(=O)C1=C(C)N=c2s/c(=C\c3ccc(C(=O)O)cc3)c(=O)n2C1c1ccc(F)cc1 (stereo not drawn)	-5%	-8	-2	9%	0%	0%
CN(Cc1ccccc1)c1nc2c(c(=O)[nH]c(=O)n2C)n1CCCc1ccccc1	4%	41	27*	-1%	-1%	-5%
NC(=O)c1ccccc1OCc1cccc2ccccc12	5%	22	4	1%	-4%	8%
CC(=O)Nc1c(Cl)c(Cl)c2c(c1Cl)C(=O)c1cc(Cl)ccc1-2	/	/	/	/	-12%	/
O=C(NC(Cc1ccccc1)C(=O)O)c1ccco1 (stereo not drawn)	0%	-3	-2	-9%	2%	0%[57.1 µM]
COC(=O)c1ccc(OC(=O)/C=C/c2ccco2)cc1	4%	36*	26*	-11%	-5%	-21%
O=C(NCC(c1ccc2c(c1)OCO2)N1CCOCC1)C(=O)Nc1ccccc1 (stereo not drawn)	/	/	/	/	-2%	11%
Cc1cn2c(=O)cc(COC(=O)c3ccc(NC(=O)C(C)Oc4ccccc4)cc3)nc2s1 (stereo not drawn)	/	/	/	/	7%	5%
Nc1ccc2nc(-c3ccccc3)cnc2c1	/	/	/	/	-9%	/
CCc1ccc(CCC(=O)Nc2ccccc2C(=O)O)o1	0%	75*	40*	-6%	-6%	-20%
Cc1cc(C)c2oc(-c3ccc(C)c(NC(=S)NC(=O)/C=C/c4ccco4)c3)nc2c1	-3%	44*	29*	-2%	10%	?
Clc1ccc(/C=C/c2nc3ccccc3[nH]2)c(Cl)c1	-7%	15	-1	14µM*	4%	2%
CS(=O)(=O)c1ccc(Cl)c(NC(=O)CCN2C(=O)NC3(CCCC3)C2=O)c1	/	/	/	/	-22%	/
CC(=O)N1CCc2cc(S(=O)(=O)N3CCc4ccccc43)ccc21	-1%	-2	-2	5%	-11%	3%
COc1cc(C(=S)N2CCCC2)ccc1OCc1ccc(C)cc1	-6%	81*	69*	-2%	-4%	5%
SMILES	FBPA Giardia inh	Shiga toxin inh	CHX counter	LmPK inhibitor	Tb PYK inh	Sm TGR inh
O=C(CCc1c[nH]c2ccccc12)Nc1ncccc1O	/	16	16*	-3%	-7%	5%
O=C(/C=C/c1ccc(-c2ccccc2[N+](=O)[O-])o1)c1ccccc1	?	96*	51*	0%	-5%	?
O=C1/C(=C/c2ccccc2)CCCc2ccccc21	-1%	96*	63*	?	-6%	6%
O=C(C[n+]1cn(C(F)F)c2ccccc21)c1ccc(OC(F)F)cc1	0%	61*	29*	-3%	0%	7.1µM*
Cc1ccc2c(NCc3ccco3)nc(NC(C)C)nc2c1	/	/	/	/	0%	/
Cc1ccc(C2(C)NC(=O)N(CC(=O)NCc3ccccc3Cl)C2=O)cc1 (stereo not drawn)	9%	2	12*	0%	2%	15%
CC(C)(C)c1cc(NC(=O)COC(=O)c2ccccc2O)n(-c2ccccc2)n1	/	/	/	/	-10%	/
CC(=O)c1cccc(NC(=O)c2nc(-c3ccc(C)cc3)n3c2CCCCC3)c1	/	/	/	/	0%	16%
Clc1ccc2oc(SCc3cccnc3)nc2c1	5%	66*	23*	-3%	-2%	-2%
CCOC(=O)Cc1csc(NC(=O)/C=C\c2ccccc2Cl)n1	-7%	53*	23*	1%	1%	-13%
CC(=O)n1nc(-c2ccco2)nc1SCc1ccccc1	-20%	36	19*	-3%	-13%	32µM*
NC(=O)c1nc2c([nH]c1=O)CCCC2	/	/	/	/	-6%	/
N/C(=N\OC(=O)CCCOc1ccc(Cl)cc1Cl)c1ccncc1	7%	28	8	5%	4%	6%
c1cc(Nc2cccc3nccnc23)c2nccnc2c1	0%	-9	-2	-4%	-5%	8%
CCc1nn2c(=O)cc(COc3ccc(/C=C(\C#N)C(=O)Nc4ccc(F)cc4)cc3OC)nc2s1	/	/	/	/	-1%	17%
O=C(Nc1cccc(NC(=O)c2ccc3c(c2)OCO3)c1)c1ccccc1	1%	48	24*	-3%	-1%	0%
COc1ccc(NC(=O)N/C=C/c2ccccc2)cc1	1%	103*	35*	1%	1%	3%
CCc1ccc(NC(=S)N2CCCC2)cc1	/	78*	36*	-1%	-4%	1%
CCOc1nc(NC2CCCC2)nc(N2CCC(C)CC2)n1	8%	/	-2	-4%	-2%	-9%
O=c1oc2ccccc2cc1-c1ccc(O)cc1	-4%	69*	118*	-8%	-6%	0%

From PubChem BioAssay
